# From PubChem BioAssay (NCATS)
# Results filed as inconclusive are left out. Entries that show only a call come without a potency. Values without a mark were called inactive. Activity calls are given as the source filed them. Calls come from the whole dose curve; as a rule, active = well fitted curve in the direction sought with a large enough effect; inconclusive = small, poorly fitted or top-dose-only effect, or another doubt; inactive = no such curve, though single readings can be large; an effect the other way counts as inactive or inconclusive. Where a SMILES comes first, the peptide text is derived from it. The star is where a group is joined. AFC = O=c1cc(C(F)(F)F)c2ccc(N*)cc2o1
# Key:
# [1] = P-glycoprotein substrates identified in KB-3-1 adenocarcinoma cell line, qHTS therapeutic library screen (AID 1346986); note: nearly all actives have a fitted effect of over 60% in size;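 note: potency is the fitted concentration of half-maximal effect; potency is for cytotoxicity meaning loss of cell viability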
# Outline: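 Counter-screen: cherry-picked hits retested in the KB pair and in HEK-293 pcDNA/MDR-19 cells ± tariquidar. Primary screen used 72 h CellTiter-Glo viability in KB-3-1 and KB-8-5-11.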
# [2] = P-glycoprotein substrates identified in KB-8-5-11 adenocarcinoma cell line, qHTS therapeutic library screen (AID 1346987); note: nearly all actives have a fitted effect of over 65% in size; for activity change, negative = cytotoxicity: series mostly up to about 44 µM
# Outline: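 KB-8-5-11: colchicine-selected sub-line of KB-3-1 over-expressing P-gp; assay medium lacked colchicine. 72 h drug exposure at 37 degree C, CellTiter-Glo.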
structure (smiles),measurement,setting,value
CC(C)C[C@H](CC(=O)NO)C(=O)N[C@H](C(=O)N[C@@H](C)C(=O)NCCN)C(C)(C)C,outcome,[1],inactive [at 9.29 µM]
same,"activity change, negative = cytotoxicity",[2],2.84% [at 9.29 µM]
COc1c2cc(c(O)c1OC)-c1cc(ccc1O)CCC(O)CCCC2 (configuration not stated),Potency,[1],inactive
CC(C)C(=O)OC[C@H]1O[C@H](O[C@H]2O[C@H](CO)[C@@H](O)[C@H](O)[C@H]2O)[C@H](O)[C@@H](O)[C@@H]1O,Potency,[1],inactive
CC(=O)N[C@@H](Cc1c[nH]c2ccccc12)C(=O)N[C@@H](CCC(=O)O)C(=O)N[C@@H](Cc1cnc[nH]1)C(=O)N[C@@H](CC(=O)O)C(=O)Nc1ccc2c(C(F)(F)F)cc(=O)oc2c1 (Ac-WEHD-{AFC}),Potency,[1],inactive
CC(=O)O[C@@H]1c2c3c(cc(O)c2C(=O)O[C@@H]1C)O[C@@]1(C)[C@@H](O)C[C@H]2C(C)(C)C(=O)C=C[C@]2(C)[C@@H]1C3,Potency,[1],inactive
CC(=O)N1CCN(C(=O)Cc2ccc(Nc3ncc(F)c(Nc4ccc(C(=O)Nc5ccccc5Cl)cc4)n3)cc2)CC1,Potency,[1],2910 nM (active)
C[C@@H]1O[C@@H](O[C@H]2[C@H](O[C@H]3[C@H](O)[C@@H](C(=O)O)O[C@@H](O[C@H]4CC[C@@]5(C)C(CC[C@]6(C)C5CC[C@]57OC[C@@]8(CCC(C)(C)CC85)[C@H](O)C[C@]76C)C4(C)C)[C@@H]3O[C@@H]3O[C@H](CO)[C@@H](O[C@@H]4OC[C@@H](O)[C@H](O)[C@H]4O)[C@H](O)[C@H]3O)O[C@H](CO)[C@H](O)[C@@H]2O)[C@H](O)[C@H](O)[C@H]1O (some centres not stated),outcome,[1],inactive [at 9.29 µM]
same,"activity change, negative = cytotoxicity",[2],2.43% [at 9.29 µM]
C=C1[C@H](OC(C)=O)[C@H]2[C@@H](OC(C)=O)[C@](C)(OC(C)=O)C[C@]2(OC(C)=O)C(=O)[C@H](C)/C=C/C(C)(C)C(=O)[C@H](OC(=O)C(C)CC)[C@H]1OC(C)=O (some centres not stated),Potency,[1],inactive
same,Potency,[2],inactive
O=C(O)c1cn(C2CC2)c2cc(N3C[C@@H]4C[C@H]3CN4)c(F)cc2c1=O,Potency,[1],inactive
O=C(O[C@H]1[C@@H]2C=CO[C@@H](O[C@@H]3O[C@H](CO)[C@@H](O)[C@H](O)[C@H]3O)[C@@H]2[C@@]2(CO)O[C@@H]12)c1ccccc1,Potency,[1],inactive
O=C(NCC(O)CO)c1ccncc1Nc1ccc(I)cc1F (configuration not stated),Potency,[1],inactive
same,Potency,[2],inactive
CCc1c(-c2ccccc2)c(-c2ccccc2)nn1-c1ccccc1-c1cccc(OCC(=O)O)c1,Potency,[1],inactive
COc1cc(/C=C/C=O)cc(OC)c1O[C@@H]1O[C@H](CO)[C@@H](O)[C@H](O)[C@H]1O,Potency,[1],inactive
CS(=O)(=O)c1ccc([C@H](CC2CCCC2)C(=O)Nc2nccs2)cc1,Potency,[1],inactive
CCS(=O)(=O)N1CCN(c2ccc(Nc3ncc(C(N)=O)c(NC4CC4)n3)cc2)CC1,Potency,[1],4610 nM (active)
CC1=CC2C(CC1OC1OC(CO)C(O)C(O)C1O)C(C)CC(=O)C2C(C)C (configuration not stated),Potency,[1],inactive
same,Potency,[2],inactive
COC(C(=O)N1Cc2[nH]nc(NC(=O)c3ccc(N4CCN(C)CC4)cc3)c2C1)c1ccccc1 (configuration not stated),Potency,[1],517 nM (active)
CC(C)(F)C[C@@H](N[C@@H](c1ccc(-c2ccc(S(C)(=O)=O)cc2)cc1)C(F)(F)F)C(=O)NC1(C#N)CC1,Potency,[1],inactive
C=C1C(O)CC2C(C(=O)O)=COC(O[C@@H]3O[C@H](COC(=O)/C=C/c4ccc(O)cc4)[C@@H](O)[C@H](O)[C@H]3O)C12 (some centres not stated),Potency,[1],inactive
COc1ccc(CNC(=O)c2cc(-c3cncc(C)c3)ncc2-c2nccs2)nc1OC,Potency,[1],inactive
CC/C=C\CCO[C@@H]1O[C@H](CO[C@@H]2OC[C@H](O)[C@H](O)[C@H]2O)[C@@H](O)[C@H](O)[C@H]1O,Potency,[1],inactive
Cc1nc(NC(=O)N2CCCC2C(N)=O)sc1-c1csc(C(C)(C)C)n1 (configuration not stated),Potency,[1],inactive
C=C1CC[C@@H]2[C@@](C)(CO[C@@H]3O[C@H](CO)C(O)[C@H](O)C3O)[C@H](O)CC[C@@]2(C)[C@@H]1CC/C(C)=C/CO (some centres not stated),outcome,[1],inactive [at 9.29 µM]
same,"activity change, negative = cytotoxicity",[2],5.95% [at 9.29 µM]
CC(C)(O)/C=C/CC(C)(O)C1C(O)CC2(C)C3CCC4C(C)(C)C(=O)CCC4(C)C3CCC12C (configuration not stated),Potency,[1],inactive
CC/C=C\CC1C(=O)C=CC1(CCCCCCCC(=O)O)OC(C)=O (configuration not stated),Potency,[1],inactive
same,Potency,[2],inactive
CC1=C2C[C@H]3O[C@@]3(C)CCC3O[C@@]3(C)C[C@@]2(O)OC1=O (some centres not stated),Potency,[1],inactive
same,Potency,[2],inactive
COC(=O)[C@H](O)[C@H]1C(C)(C)[C@H](OC(=O)C(C)C)[C@@]2(O)C(=O)[C@]1(C)C1CC[C@]3(C)C(CC(=O)O[C@H]3c3ccoc3)[C@]13O[C@@H]32 (some centres not stated),Potency,[1],inactive
C[C@H](N)C(=O)N[C@@H](Cc1ccc(O)cc1)C(=O)N1CCC[C@H]1C(=O)NCC(=O)N[C@@H](CCCCN)C(=O)N[C@@H](Cc1ccccc1)C(N)=O,outcome,[1],inactive [at 9.29 µM]
same,outcome,[2],inactive [at 9.29 µM]
O=C(Nc1ccc(-c2ccncc2)cc1)N[C@H](CO)c1ccccc1,Potency,[1],inactive
COc1ccc(/C=C\C(=O)O)c(O[C@@H]2O[C@H](CO)[C@@H](O)[C@H](O)[C@H]2O)c1,Potency,[1],inactive
CC1CC(C(O)C(C)(C)O)OC2CC3(C)C4(C)CCC5C(C)(C)C(=O)CCC5(C)C4CCC3(O)C12O (configuration not stated),Potency,[1],inactive
same,Potency,[2],inactive
CC(=O)OC1C(O)C2C(C)C3=CC(=O)OC3(O)CC2C2(C)CCCC(C)(CO)C12 (configuration not stated),Potency,[1],inactive
